Data published in ChEMBL document CHEMBL1961873, “Compounds: GSK PKIS; Assays: Nanosyn kinase panel” (2012).

Tests used:
[1] = molecular target: T1, Serine/threonine-protein kinase D2 (Homo sapiens) (UniProt Q9BZL6); settings: at 1 µM;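 note: mean value of PRKD2 inhibition, from the GSK PKIS screening panel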
T1 sequence (whole entry): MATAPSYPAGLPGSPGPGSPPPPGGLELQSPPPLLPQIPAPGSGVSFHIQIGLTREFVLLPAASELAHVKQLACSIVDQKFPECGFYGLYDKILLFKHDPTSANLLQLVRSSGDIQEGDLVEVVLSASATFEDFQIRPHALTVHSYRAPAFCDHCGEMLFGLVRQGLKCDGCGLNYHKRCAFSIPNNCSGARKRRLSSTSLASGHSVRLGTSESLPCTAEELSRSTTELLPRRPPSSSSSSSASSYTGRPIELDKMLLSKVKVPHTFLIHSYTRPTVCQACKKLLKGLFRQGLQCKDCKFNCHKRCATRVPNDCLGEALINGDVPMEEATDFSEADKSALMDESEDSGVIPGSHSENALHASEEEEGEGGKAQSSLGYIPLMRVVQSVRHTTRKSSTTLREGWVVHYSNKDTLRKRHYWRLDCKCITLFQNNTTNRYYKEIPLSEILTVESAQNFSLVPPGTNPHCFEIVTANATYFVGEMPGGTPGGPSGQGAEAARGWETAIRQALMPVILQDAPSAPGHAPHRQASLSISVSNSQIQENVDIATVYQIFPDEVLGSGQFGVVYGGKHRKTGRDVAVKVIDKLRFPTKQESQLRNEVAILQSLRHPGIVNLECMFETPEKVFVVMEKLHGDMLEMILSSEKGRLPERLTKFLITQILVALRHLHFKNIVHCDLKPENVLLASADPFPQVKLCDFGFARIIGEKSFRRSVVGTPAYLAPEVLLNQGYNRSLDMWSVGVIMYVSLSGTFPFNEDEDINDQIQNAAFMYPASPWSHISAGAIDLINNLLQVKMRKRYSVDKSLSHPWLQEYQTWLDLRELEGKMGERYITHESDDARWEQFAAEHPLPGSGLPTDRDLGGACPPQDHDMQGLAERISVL

[2] = molecular target: T2, Serine/threonine-protein kinase D3 (Homo sapiens) (UniProt O94806); settings: at 0.1 µM
T2 sequence (whole entry): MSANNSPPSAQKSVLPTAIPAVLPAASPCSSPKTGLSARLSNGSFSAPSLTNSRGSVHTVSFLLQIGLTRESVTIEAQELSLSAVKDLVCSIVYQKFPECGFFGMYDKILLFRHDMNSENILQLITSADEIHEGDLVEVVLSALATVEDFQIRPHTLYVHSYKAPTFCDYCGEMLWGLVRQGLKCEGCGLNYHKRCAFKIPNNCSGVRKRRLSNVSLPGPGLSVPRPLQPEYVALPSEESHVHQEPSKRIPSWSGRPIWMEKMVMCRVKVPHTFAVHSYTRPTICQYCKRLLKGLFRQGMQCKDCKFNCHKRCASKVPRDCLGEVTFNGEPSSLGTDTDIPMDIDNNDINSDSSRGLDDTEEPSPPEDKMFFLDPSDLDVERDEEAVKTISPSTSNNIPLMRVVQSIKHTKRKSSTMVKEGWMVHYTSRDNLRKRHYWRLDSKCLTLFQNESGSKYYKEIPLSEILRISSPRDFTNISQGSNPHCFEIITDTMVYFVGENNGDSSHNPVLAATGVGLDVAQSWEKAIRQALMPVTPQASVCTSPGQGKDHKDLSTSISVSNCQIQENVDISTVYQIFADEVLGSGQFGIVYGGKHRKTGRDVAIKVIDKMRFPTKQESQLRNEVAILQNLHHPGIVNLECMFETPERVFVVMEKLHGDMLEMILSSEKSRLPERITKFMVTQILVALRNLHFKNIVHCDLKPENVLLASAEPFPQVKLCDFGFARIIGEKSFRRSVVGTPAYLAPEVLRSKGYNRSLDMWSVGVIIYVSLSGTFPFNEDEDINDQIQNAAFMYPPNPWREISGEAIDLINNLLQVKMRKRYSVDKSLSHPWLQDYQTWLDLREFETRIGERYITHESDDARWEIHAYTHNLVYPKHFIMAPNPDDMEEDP

[3] = molecular target: T2, Serine/threonine-protein kinase D3 (Homo sapiens); settings: at 1 µM
[4] = molecular target: T3, cGMP-dependent protein kinase 1 (Homo sapiens) (UniProt Q13976); settings: at 0.1 µM
T3 sequence (whole entry): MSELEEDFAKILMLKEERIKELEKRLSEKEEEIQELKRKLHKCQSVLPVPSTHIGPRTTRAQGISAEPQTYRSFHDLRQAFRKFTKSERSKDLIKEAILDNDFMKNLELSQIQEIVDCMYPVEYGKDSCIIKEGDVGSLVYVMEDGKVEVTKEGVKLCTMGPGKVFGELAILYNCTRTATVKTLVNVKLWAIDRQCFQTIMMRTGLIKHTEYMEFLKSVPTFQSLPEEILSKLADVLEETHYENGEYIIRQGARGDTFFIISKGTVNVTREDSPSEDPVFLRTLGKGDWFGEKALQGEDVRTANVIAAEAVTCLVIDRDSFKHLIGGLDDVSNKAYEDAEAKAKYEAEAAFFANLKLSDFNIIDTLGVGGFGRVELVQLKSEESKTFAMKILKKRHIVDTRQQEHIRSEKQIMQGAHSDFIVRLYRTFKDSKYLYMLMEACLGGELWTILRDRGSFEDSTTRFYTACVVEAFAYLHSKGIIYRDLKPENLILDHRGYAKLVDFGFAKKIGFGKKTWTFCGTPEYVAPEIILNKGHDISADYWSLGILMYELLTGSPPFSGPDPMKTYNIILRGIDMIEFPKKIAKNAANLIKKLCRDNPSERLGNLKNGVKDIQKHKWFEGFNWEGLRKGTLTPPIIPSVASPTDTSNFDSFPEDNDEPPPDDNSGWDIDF

[5] = molecular target: T3, cGMP-dependent protein kinase 1 (Homo sapiens); settings: at 1 µM
[6] = molecular target: T4, cGMP-dependent protein kinase 2 (Homo sapiens) (UniProt Q13237); settings: at 0.1 µM
T4 sequence (whole entry): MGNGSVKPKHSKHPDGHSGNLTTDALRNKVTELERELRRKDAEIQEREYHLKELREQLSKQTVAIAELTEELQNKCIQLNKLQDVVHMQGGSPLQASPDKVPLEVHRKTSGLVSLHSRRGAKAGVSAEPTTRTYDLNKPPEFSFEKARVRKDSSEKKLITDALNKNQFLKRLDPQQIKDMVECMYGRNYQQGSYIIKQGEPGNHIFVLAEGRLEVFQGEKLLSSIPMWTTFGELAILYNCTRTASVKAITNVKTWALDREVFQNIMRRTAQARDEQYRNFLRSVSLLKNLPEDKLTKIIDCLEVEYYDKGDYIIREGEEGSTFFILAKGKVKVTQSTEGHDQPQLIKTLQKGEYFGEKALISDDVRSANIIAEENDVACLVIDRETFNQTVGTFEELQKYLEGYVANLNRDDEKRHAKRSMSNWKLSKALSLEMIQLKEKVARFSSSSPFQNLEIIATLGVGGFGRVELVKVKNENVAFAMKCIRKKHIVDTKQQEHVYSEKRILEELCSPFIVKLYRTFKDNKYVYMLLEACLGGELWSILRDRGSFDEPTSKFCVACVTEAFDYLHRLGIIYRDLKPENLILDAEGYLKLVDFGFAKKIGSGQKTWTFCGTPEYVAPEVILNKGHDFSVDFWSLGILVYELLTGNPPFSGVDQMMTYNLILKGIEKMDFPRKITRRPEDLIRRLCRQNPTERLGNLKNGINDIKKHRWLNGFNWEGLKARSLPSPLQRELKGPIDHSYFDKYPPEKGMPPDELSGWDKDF

[7] = molecular target: T4, cGMP-dependent protein kinase 2 (Homo sapiens); settings: at 1 µM
[8] = molecular target: T5, cAMP-dependent protein kinase catalytic subunit PRKX (Homo sapiens) (UniProt P51817); settings: at 0.1 µM
T5 sequence (whole entry): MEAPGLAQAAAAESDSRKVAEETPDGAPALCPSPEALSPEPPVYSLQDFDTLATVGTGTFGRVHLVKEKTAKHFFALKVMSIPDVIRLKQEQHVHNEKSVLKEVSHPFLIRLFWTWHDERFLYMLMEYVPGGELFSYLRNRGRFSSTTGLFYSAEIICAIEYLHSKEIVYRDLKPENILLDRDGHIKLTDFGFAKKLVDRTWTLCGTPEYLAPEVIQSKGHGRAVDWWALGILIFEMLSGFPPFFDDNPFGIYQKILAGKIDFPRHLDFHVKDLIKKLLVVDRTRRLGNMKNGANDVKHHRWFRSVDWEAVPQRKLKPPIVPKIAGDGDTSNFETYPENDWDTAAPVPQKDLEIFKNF

[9] = molecular target: T5, cAMP-dependent protein kinase catalytic subunit PRKX (Homo sapiens); settings: at 1 µM
[10] = molecular target: Rho-associated protein kinase 1 (Homo sapiens) (UniProt Q13464); settings: at 0.1 µM;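 note: values are mean percent inhibition of ROCK1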
Chain of Rho-associated protein kinase 1 (Homo sapiens) (Q13464 2-1354 limits assumed): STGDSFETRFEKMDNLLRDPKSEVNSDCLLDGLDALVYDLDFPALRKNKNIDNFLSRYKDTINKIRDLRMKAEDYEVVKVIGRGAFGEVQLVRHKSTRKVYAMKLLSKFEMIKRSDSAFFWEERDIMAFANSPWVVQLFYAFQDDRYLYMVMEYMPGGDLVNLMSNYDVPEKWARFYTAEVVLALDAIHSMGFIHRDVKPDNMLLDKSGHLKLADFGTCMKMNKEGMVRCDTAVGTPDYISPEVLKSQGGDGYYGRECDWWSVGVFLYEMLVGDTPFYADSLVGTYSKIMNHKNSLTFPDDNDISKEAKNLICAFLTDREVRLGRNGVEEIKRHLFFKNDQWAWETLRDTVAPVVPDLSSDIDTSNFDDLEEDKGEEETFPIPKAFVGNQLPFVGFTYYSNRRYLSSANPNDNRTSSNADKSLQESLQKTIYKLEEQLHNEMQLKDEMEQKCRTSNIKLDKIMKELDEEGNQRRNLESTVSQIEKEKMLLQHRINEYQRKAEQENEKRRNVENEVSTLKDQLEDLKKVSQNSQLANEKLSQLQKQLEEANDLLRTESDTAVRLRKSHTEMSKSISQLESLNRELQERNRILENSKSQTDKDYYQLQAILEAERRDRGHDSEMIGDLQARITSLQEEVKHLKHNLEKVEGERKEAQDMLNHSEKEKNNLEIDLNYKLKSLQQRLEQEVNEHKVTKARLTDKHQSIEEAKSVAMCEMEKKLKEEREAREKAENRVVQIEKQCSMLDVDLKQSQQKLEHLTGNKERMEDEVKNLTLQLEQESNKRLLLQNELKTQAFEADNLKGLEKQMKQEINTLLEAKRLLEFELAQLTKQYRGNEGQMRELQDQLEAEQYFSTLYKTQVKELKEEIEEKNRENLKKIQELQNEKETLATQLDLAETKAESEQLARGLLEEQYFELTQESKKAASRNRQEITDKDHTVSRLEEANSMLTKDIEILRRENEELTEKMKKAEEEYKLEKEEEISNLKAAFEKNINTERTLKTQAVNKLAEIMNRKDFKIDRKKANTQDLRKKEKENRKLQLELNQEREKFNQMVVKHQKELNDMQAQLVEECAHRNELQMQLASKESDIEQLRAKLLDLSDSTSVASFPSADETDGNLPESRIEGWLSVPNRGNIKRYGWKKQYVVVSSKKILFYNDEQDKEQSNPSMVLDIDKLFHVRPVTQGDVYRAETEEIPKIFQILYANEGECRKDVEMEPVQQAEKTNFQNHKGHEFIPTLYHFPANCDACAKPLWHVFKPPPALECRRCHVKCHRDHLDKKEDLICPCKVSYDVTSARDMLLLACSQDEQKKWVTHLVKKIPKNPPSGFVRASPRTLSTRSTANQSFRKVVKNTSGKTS

Row | Compound | inhibition [1] [%] | inhibition [2] [%] | inhibition [3] [%] | inhibition [4] [%] | inhibition [5] [%] | inhibition [6] [%] | inhibition [7] [%] | inhibition [8] [%] | inhibition [9] [%] | inhibition [10] [%]
1 | COc1ccc2cc(-c3c(-c4ccncc4)nc(-c4ccc([S+](C)[O-])cc4)n3C)ccc2c1 (stereo not drawn) | 4.99 | 3.54 | 4.91 | 1.31 | 4.18 | 2.83 | 4.08 | 1.36 | -0.32 | 0.49
2 | CCn1c(-c2nonc2N)nc2cncc(C(=O)N3CCNCC3)c21 | 4.19 | 5.65 | 4.94 | 5.91 | 9.25 | 6.28 | 7.34 | 3.9 | 3.75 | 
3 | [O-][S+]1CCN(Cc2ccc(-c3ccc4ncnc(Nc5ccc(OCc6ccccc6)c(F)c5)c4c3)o2)CC1 | 4.32 | 2.88 | 3.26 | 1.05 | 3.37 | 0.25 | 2.79 | 0.09 | -1.73 | -0.61
4 | CCn1c(-c2nonc2N)nc2cncc(C(=O)N3CC[C@H](N)C3)c21 | 8.24 | 3.97 | 7.57 | 57 | 82.5 | 72.7 | 83.7 | 31.8 | 73.4 | 
5 | COc1ccccc1Nc1ncc(-c2ccccc2)o1 | 2.18 | 4.57 | 4.66 | 3.64 | 1.96 | 3.07 | 2.81 | 2.55 | 3.03 | 2.99
6 | Nc1ncnc2occ(-c3ccc(NC(=O)Nc4cccc(C(F)(F)F)c4)cc3)c12 | 4.09 | 5.37 | 5.91 | 3.04 | 1.94 | 2.46 | 3.85 | 1.94 | 3.42 | 4.04
7 | COc1cc2ncn(-c3cc(OCc4ccccc4Cl)c(C(N)=O)s3)c2cc1OC | 1.64 | 0.33 | 0.33 | 1.08 | 3.55 | 0.53 | 1.84 | -0.05 | -3.1 | -0.3
8 | CS(=O)(=O)CCNCc1nc(-c2ccc3ncnc(Nc4ccc(F)c(Cl)c4)c3c2)cs1 | 2.87 | 1.23 | 1.58 | 1.73 | 3.32 | 0.95 | 2.67 | 0.91 | 1.76 | 1.23
9 | CCn1c(-c2nonc2N)nc2ccncc21 | 3.25 | 0.84 | 2.17 | 0.57 | 3.36 | 2.12 | 8.39 | 0.91 | -1.6 | 1.94
10 | O=C1Nc2ccc(C(=O)c3ccco3)cc2C1=Cc1cc(Cl)c(O)c(Cl)c1 | 5.54 | 3.68 | 6.98 | 1.67 | 4.46 | 1.29 | 5.93 | 1.34 | 2.91 | 1.44
